Data taken from PubChem BioAssay AID504334 (NMMLSC, 2011).
Calls of active or inactive are those of the source.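 How the source made its calls: active means response relative to DMSO over 150%; inconclusive means yeast strain with under 70 recorded events; inactive means the rest.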

test: yeast AGP1-GFP fluorescence change, single-dose confirmation – cell-based, flow cytometry, S. cerevisiae, cherry pick set 3 (AID 504334);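 further: median GFP fluorescence per well by flow cytometry over the all cells gate; ratio of sample to mean DMSO control signal so DMSO = 100% not 0%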; settings: S. cerevisiae AGP1-GFP strain, 3 h, at 10 µM, hits give high values

Percent response vs DMSO, inactive:
COc1cccc(N/C=C/C(=O)c2ccc(Cl)cc2)c1 93.8%
CNc1nc(N)c([N+](=O)[O-])c(Nc2cccc(Cl)c2)n1 104%
CCc1sc(C(=O)Nc2nc(-c3ccccn3)cs2)cc1C 111%
CC(=O)NC(C)c1cc(Cl)c2cccnc2c1O (centres undefined) 102%
COc1cccc2c(=O)c(C(=O)O)c[nH]c12 94.1%
C/C(=C\C(=O)c1ccc(C)cc1)Nc1cccc(O)c1 101%
Nc1cccc2c1C(=O)c1ccc(Cl)cc1C2=O 102%
Cc1ccc(NN2C(=O)C=C(c3ccccc3)C2=O)cc1 92.8%
Cc1nc(Nc2ccc(Br)cc2Br)c([N+](=O)[O-])c(=O)[nH]1 95.4%
CC(=O)Nc1ccc(-c2nc3cc(Cl)ccc3o2)cc1 96.1%
COc1ccc(OC)c(Nc2nc(NCCC(C)C)nc(N)c2[N+](=O)[O-])c1 98.4%
Cc1cc(C)c2ccc(C(=O)O)nc2c1O 97.4%
CC1=CN2C(=N)/C(=C/c3ccc(C)o3)C(=O)N=C2S1 98.1%
CC1=NNC(=O)/C1=C\c1cn(-c2ccccc2)nc1-c1ccc(F)cc1 108%
Cc1ccc(-c2cc(C(F)F)nc(S(C)(=O)=O)n2)cc1 110%
Cc1cccc(Nc2cc(=O)[nH]c(=O)[nH]2)c1 96.8%
Cc1ccc(C(=O)Nc2nc(-c3ccccn3)cs2)o1 102%
COc1cccc2c(O)cc(=O)n(C)c12 99.1%
Cc1ccc(C(=O)/C=C/Nc2cccc(O)c2)cc1 96.8%
OCCNc1ncnc2ccc(Br)cc12 101%
CSc1nc(Nc2ccc(Cl)cc2)c(C#N)c(=O)[nH]1 98.4%
CCOC(=O)CS(=O)(=O)c1nc(-c2ccccc2)cc(C(F)(F)F)n1 122%
C=CCNc1ncnc2ccccc12 102%
CN1CCN(C(=O)c2cc(COc3ccc(F)cc3Cl)on2)CC1c1ccccc1 (centres undefined) 101%
CCCC(=O)Nn1cnc2c(c1=O)C1(CCCCC1)Cc1ccccc1-2 102%
CNc1cccc2c1C(=O)c1ccccc1C2=O 100%
Cc1cccc(C)c1Nc1ncnc(N)c1[N+](=O)[O-] 102%
Cc1nc2c(O)cccc2cc1CO 99.1%
CC(=O)Nc1ccc(-c2nc3ccccc3o2)cc1 96.8%
COc1ccc(OC)c2c(C)cc(C)nc12 97.1%
CS(=O)(=O)c1nc(-c2ccc(F)cc2)cc(C(F)(F)F)n1 114%
Nc1c(C(=O)O)ccc2c1C(=O)c1ccccc1C2=O 114%
Cc1cccc(Nc2cc(=O)[nH]c(=O)[nH]2)c1C 99.4%
NC(=O)c1ccnc2c(O)cccc12 100%
O=C(/C=C/Nc1cccc(O)c1)c1ccccc1 102%
Cn1c(=O)c2c(n3cnnc13)-c1ccccc1CC21CCCC1 104%
COc1ccc(NC(=O)ON=C2c3ccccc3-c3ccccc32)cc1 98.1%
COc1ccc(OC)c(N/C(C)=C/C(=O)c2ccccc2)c1 99.8%
Oc1ccc(Cl)c2cccnc12 109%
